# In the supplement of paper PMC8975748:
# Where a name gives a salt, the structure may show the parent alone.
# Test system: Saccharomyces cerevisiae BY4741 SeMeCo community
# Assay: z-score of subpopulation abundance vs DMSO median, subpopulation auxotrophic for U; higher = larger share of this subpopulation than in DMSO controls
# Details: 10 µM; 24 h; SM minimal medium; subpopulation (auxotrophy): U
# Description: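 Fluorescent four-plasmid SeMeCo (self-establishing metabolically cooperating S. cerevisiae BY4741 community; plasmids pH-mRuby2, pL-mWasabi, pU-eCFP, pM-TagRFP657) was grown 24 h in minimal SM medium with each Selleck FDA-approved drug at 10 µM in 384-well plates. Cells were fixed and imaged by high-content confocal microscopy. For each auxotrophic subpopulation (and the prototroph), a z-score gives the deviation from the DMSO vehicle-control population median.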
row,SMILES,z-score of subpopulation abundance
1,OCCOCCN1CCN(C2=Nc3ccccc3Sc3ccccc32)CC1 [Quetiapine Fumarate],-0.17
2,CN(C)[C@@H]1C(=O)C(C(N)=O)=C(O)[C@@]2(O)C(=O)C3=C(O)c4c(O)ccc(Cl)c4[C@@H](O)[C@H]3C[C@@H]12 [Demeclocycline HCl],0.03
3,O=C(c1ccc(OCCN2CCCCC2)cc1)c1c(-c2ccc(O)cc2)sc2cc(O)ccc12 [Raloxifene HCl],-1.87
4,O=C(O)C[C@H](O)C[C@H](O)/C=C/c1c(C2CC2)nc2ccccc2c1-c1ccc(F)cc1 [Pitavastatin Calcium],0.68
5,CC[C@H]1OC(=O)[C@H](C)[C@@H](O[C@H]2C[C@@](C)(OC)[C@@H](O)[C@H](C)O2)[C@H](C)[C@@H](O[C@@H]2O[C@H](C)C[C@H](N(C)C)[C@H]2O)[C@](C)(O)C[C@@H](C)C(=O)[C@H](C)[C@@H](O)[C@]1(C)O [Erythromycin],-1.28
6,OC(CCCN1CCCCC1)(c1ccccc1)c1ccccc1 [Diphenidol HCl],0.63
7,CN1CC2c3ccccc3Oc3ccc(Cl)cc3C2C1 (stereo not given) [Asenapine maleate],-0.5
8,CC(=O)OCC1=C(C(=O)O)N2C(=O)C(NC(=O)CSC(=NC(C)C)NC(C)C)C2SC1 (stereo not given) [Cefathiamidine],0.86
9,C[C@H]1COc2c(N3CCN(C)CC3)c(F)cc3c(=O)c(C(=O)O)cn1c23 [Levofloxacin hydrate],0.27
10,COC(=O)C1=C(C)NC(C)=C(C(=O)OCCN2CCN(C(c3ccccc3)c3ccccc3)CC2)C1c1cccc([N+](=O)[O-])c1 (stereo not given) [Manidipine],-1.02
11,C=CCc1ccc(O)c(-c2ccc(O)c(CC=C)c2)c1 [Honokiol],-1.32
12,COc1cc(C(C)=O)ccc1OCCCN1CCC(c2noc3cc(F)ccc23)CC1 [Iloperidone],-0.16
13,CCCOc1ccc2[nH]c(NC(=O)OC)nc2c1 [Oxibendazole],0.5
14,CO/N=C(\C(=O)N[C@@H]1C(=O)N2C(C(=O)O)=C(COC(N)=O)CS[C@H]12)c1ccco1 [Cefuroxime sodium],0.58
15,O=C1Cc2cc(CCN3CCN(c4nsc5ccccc45)CC3)c(Cl)cc2N1 [Ziprasidone HCl],-0.99
16,CCCc1nc(C)c2c(=O)nc(-c3cc(S(=O)(=O)N4CCN(CC)CC4)ccc3OCC)[nH]n12 [Vardenafil HCl Trihydrate],1.19
17,CC(C)n1c(/C=C/C(O)CC(O)CC(=O)O)c(-c2ccc(F)cc2)c2ccccc21 (stereo not given) [Fluvastatin Sodium],0.84
18,COC(=O)Nc1nc2cc(C(=O)c3ccccc3)ccc2[nH]1 [Mebendazole],1.91
19,Cc1cccc(C)c1NC(=O)C1CCCCN1C (stereo not given) [Mepivacaine HCl],1.52
20,CC1=C(CC(=O)O)c2cc(F)ccc2/C1=C\c1ccc([S+](C)[O-])cc1 (stereo not given) [Sulindac],-1.92

row,SMILES,z-score of subpopulation abundance
1,C#C[C@]1(O)CC[C@H]2[C@@H]3CCc4cc(O)ccc4[C@H]3CC[C@@]21C [Ethinyl Estradiol],-1.01
2,Cc1ccc(-c2cc(C(F)(F)F)nn2-c2ccc(S(N)(=O)=O)cc2)cc1 [Celecoxib],-0.79
3,COc1cccc(CCc2ccccc2OCC(CN(C)C)OC(=O)CCC(=O)O)c1 (stereo not given) [Sarpogrelate hydrochloride],-0.21
4,CC(C)[N+](C)(CCOC(=O)C1c2ccccc2Oc2ccccc21)C(C)C [Propantheline bromide],-0.28
5,Oc1ccc(Cl)c2cccnc12 [Cloxiquine],-1.71
6,C[C@@H]1CC(=O)NN=C1c1ccc(NN=C(C#N)C#N)cc1 [Levosimendan],0.92
7,"OCc1ccc(Cl)cc1Cl [2,4-dichlorobenzyl alcohol]",0.58
8,CN(C)CCN1C(=O)c2cccc3cc(N)cc(c23)C1=O [Amonafide],-1.14
9,O=C(c1ccccc1)c1ccc2n1CCC2C(=O)O (stereo not given) [Ketorolac],-0.78
10,C/C=C1\[C@H]2C=C(C)C[C@]1(N)c1ccc(=O)[nH]c1C2 [(-)-Huperzine A (HupA)],0.2
11,CN(C)CCOc1ccc(/C(=C(/CCCl)c2ccccc2)c2ccccc2)cc1 [Toremifene Citrate],0.79
12,CC1(C)[C@H](C(=O)O)N2C(=O)C[C@H]2S1(=O)=O [Sulbactam],-0.63
13,Cc1onc(-c2c(Cl)cccc2Cl)c1C(=O)N[C@@H]1C(=O)N2[C@@H]1SC(C)(C)[C@@H]2C(=O)O [Dicloxacillin Sodium],-0.31
14,OCCN1CCN(CCCN2c3ccccc3Sc3ccc(C(F)(F)F)cc32)CC1 [Fluphenazine dihydrochloride],-0.38
15,O=C1[C@H]2CCCC[C@H]2C(=O)N1CCCCN1CCN(c2nsc3ccccc23)CC1 [Perospirone hydrochloride],0.1
16,C[C@H]1NCc2cc(-c3ccc4c(=O)c(C(=O)O)cn(C5CC5)c4c3OC(F)F)ccc21 [Garenoxacin],0.6
17,CCC(=O)c1c(O)cc(O)cc1O [Flopropione],-0.13
18,CCN1CCC[C@H]1CNC(=O)c1cc(S(N)(=O)=O)ccc1OC [Levosulpiride],0.41
19,CC(=O)OCC1=C(C(=O)O)N2C(=O)[C@@H](NC(=O)CSc3ccncc3)[C@H]2SC1 [Cephapirin Benzathine],1.05
20,COc1ccc(C2CNC(=O)C2)cc1OC1CCCC1 (stereo not given) [Rolipram],-0.09
